# In the supplement of paper PMC4466140:
# B1: unnamed (peptide)
# chain: KDKKTKPTPPPKPSH
# B2: unnamed (peptide)
# chain: MARRRLPDRPPNGIG
# Columns and labels:
# Assay in all cases: SPOT peptide array binding signal intensity (averaged, normalized) (arbitrary units (background-subtracted, floor 0; scale differs between SH3 domains)); higher = stronger binding of the SH3 domain to the peptide
# AgAbp1 = target: AgAbp1
# Method in brief: (§1)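 Binding signal refers to normalized, background-subtracted spot intensity averaged over replicates, expressed in arbitrary units that differ between domains. GST-fused SH3 domains from four yeast species were incubated at 10 μg/ml overnight at 4°C on cellulose membranes of synthetic 15-mer peptides with cysteines replaced by serines. Bound protein was detected with anti-GST antibody, an HRP anti-mouse secondary and luminol, and quantified with Genespotter.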
# AgBbc1 = target: AgBbc1
# Method in brief: as §1
# AgBem1-D1 = target: AgBem1-D1
# Method in brief: as §1
# AgBzz1-D1 = target: AgBzz1-D1
# Method in brief: as §1
# AgBzz1-D2 = target: AgBzz1-D2
# Method in brief: as §1
# AgCyk3 = target: AgCyk3
# Method in brief: as §1
# AgFus1 = target: AgFus1
# Method in brief: as §1
# AgHof1 = target: AgHof1
# Method in brief: as §1
# AgHse1 = target: AgHse1
# Method in brief: as §1
# AgLsb1 = target: AgLsb1
# Method in brief: as §1
# AgLsb4 = target: AgLsb4
# Method in brief: as §1
# AgMyo5 = target: AgMyo5
# Method in brief: as §1
# AgNbp2 = target: AgNbp2
# Method in brief: as §1
# AgRvs167 = target: AgRvs167
# Method in brief: as §1
# AgSho1 = target: AgSho1
# Method in brief: as §1
# AgSla1-D1-D2 = target: AgSla1-D1-D2
# Method in brief: as §1
# AgSla1-D3 = target: AgSla1-D3
# Method in brief: as §1
# CaAbp1-D1 = target: CaAbp1-D1
# Method in brief: as §1
# CaAbp1-D2 = target: CaAbp1-D2
# Method in brief: as §1
# CaBbc1 = target: CaBbc1
# Method in brief: as §1
# CaBem1-D1 = target: CaBem1-D1
# Method in brief: as §1
# CaBzz1-D1 = target: CaBzz1-D1
# Method in brief: as §1
# CaBzz1-D2 = target: CaBzz1-D2
# Method in brief: as §1
# CaCyk3 = target: CaCyk3
# Method in brief: as §1
# CaFus1 = target: CaFus1
# Method in brief: as §1
# CaHof1 = target: CaHof1
# Method in brief: as §1
# CaHse1 = target: CaHse1
# Method in brief: as §1
# CaLsb1 = target: CaLsb1
# Method in brief: as §1
# CaLsb4 = target: CaLsb4
# Method in brief: as §1
# CaMyo5 = target: CaMyo5
# Method in brief: as §1
# CaNbp2 = target: CaNbp2
# Method in brief: as §1
# CaRvs167 = target: CaRvs167
# Method in brief: as §1
# CaRvs167-3 = target: CaRvs167-3
# Method in brief: as §1
# CaSho1 = target: CaSho1
# Method in brief: as §1
# CaSla1-D1-D2 = target: CaSla1-D1-D2
# Method in brief: as §1
# CaSla1-D3 = target: CaSla1-D3
# Method in brief: as §1
# ScAbp1 = target: ScAbp1
# Method in brief: as §1
# ScBbc1 = target: ScBbc1
# Method in brief: as §1
# ScBem1-D1 = target: ScBem1-D1
# Method in brief: as §1
# ScBzz1-D1 = target: ScBzz1-D1
# Method in brief: as §1
# ScBzz1-D2 = target: ScBzz1-D2
# Method in brief: as §1
# ScCyk3 = target: ScCyk3
# Method in brief: as §1
# ScFus1 = target: ScFus1
# Method in brief: as §1
# ScHof1 = target: ScHof1
# Method in brief: as §1
# ScHse1 = target: ScHse1
# Method in brief: as §1
# ScLsb1 = target: ScLsb1
# Method in brief: as §1
# ScLsb2 = target: ScLsb2
# Method in brief: as §1
# ScLsb3 = target: ScLsb3
# Method in brief: as §1
# ScLsb4 = target: ScLsb4
# Method in brief: as §1
# ScMyo3 = target: ScMyo3
# Method in brief: as §1
# ScMyo5 = target: ScMyo5
# Method in brief: as §1
# ScNbp2 = target: ScNbp2
# Method in brief: as §1
# ScPex13 = target: ScPex13
# Method in brief: as §1
# ScRvs167 = target: ScRvs167
# Method in brief: as §1
# ScSho1 = target: ScSho1
# Method in brief: as §1
# ScSla1-D1-D2 = target: ScSla1-D1-D2
# Method in brief: as §1
# ScSla1-D3 = target: ScSla1-D3
# Method in brief: as §1
# SpAbp1-D1 = target: SpAbp1-D1
# Method in brief: as §1
# SpBbc1 = target: SpBbc1
# Method in brief: as §1
# SpBzz1-D1 = target: SpBzz1-D1
# Method in brief: as §1
# SpBzz1-D2 = target: SpBzz1-D2
# Method in brief: as §1
# SpCyk3 = target: SpCyk3
# Method in brief: as §1
# SpHof1 = target: SpHof1
# Method in brief: as §1
# SpHof1-2 = target: SpHof1-2
# Method in brief: as §1
# SpHof1-3 = target: SpHof1-3
# Method in brief: as §1
# SpHse1 = target: SpHse1
# Method in brief: as §1
# SpLsb1 = target: SpLsb1
# Method in brief: as §1
# SpLsb4 = target: SpLsb4
# Method in brief: as §1
# SpMyo1 = target: SpMyo1
# Method in brief: as §1
# SpNbp2 = target: SpNbp2
# Method in brief: as §1
# SpPex13 = target: SpPex13
# Method in brief: as §1
# SpRvs167 = target: SpRvs167
# Method in brief: as §1
# SpSla1-D1-D2 = target: SpSla1-D1-D2
# Method in brief: as §1
# SpSla1-D3 = target: SpSla1-D3
# Method in brief: as §1
binder,measurement,setting,value
B1,SPOT peptide array binding signal intensity,AgAbp1,494
same,SPOT peptide array binding signal intensity,AgBbc1,26.8
same,SPOT peptide array binding signal intensity,AgBem1-D1,60.5
same,SPOT peptide array binding signal intensity,AgBzz1-D1,42
same,SPOT peptide array binding signal intensity,AgBzz1-D2,48
same,SPOT peptide array binding signal intensity,AgCyk3,≤ 0
same,SPOT peptide array binding signal intensity,AgFus1,≤ 0
same,SPOT peptide array binding signal intensity,AgHof1,19.5
same,SPOT peptide array binding signal intensity,AgHse1,29
same,SPOT peptide array binding signal intensity,AgLsb1,≤ 0
same,SPOT peptide array binding signal intensity,AgLsb4,≤ 0
same,SPOT peptide array binding signal intensity,AgMyo5,≤ 0
same,SPOT peptide array binding signal intensity,AgNbp2,≤ 0
same,SPOT peptide array binding signal intensity,AgRvs167,1.5
same,SPOT peptide array binding signal intensity,AgSho1,34.5
same,SPOT peptide array binding signal intensity,AgSla1-D1-D2,7
same,SPOT peptide array binding signal intensity,AgSla1-D3,4
same,SPOT peptide array binding signal intensity,CaAbp1-D1,275
same,SPOT peptide array binding signal intensity,CaAbp1-D2,226
same,SPOT peptide array binding signal intensity,CaBbc1,132
same,SPOT peptide array binding signal intensity,CaBem1-D1,0.5
same,SPOT peptide array binding signal intensity,CaBzz1-D1,1220
same,SPOT peptide array binding signal intensity,CaBzz1-D2,715
same,SPOT peptide array binding signal intensity,CaCyk3,≤ 0
same,SPOT peptide array binding signal intensity,CaFus1,≤ 0
same,SPOT peptide array binding signal intensity,CaHof1,1.5
same,SPOT peptide array binding signal intensity,CaHse1,2
same,SPOT peptide array binding signal intensity,CaLsb1,1
same,SPOT peptide array binding signal intensity,CaLsb4,≤ 0
same,SPOT peptide array binding signal intensity,CaMyo5,2.25
B2,SPOT peptide array binding signal intensity,AgAbp1,546
same,SPOT peptide array binding signal intensity,AgBbc1,428
same,SPOT peptide array binding signal intensity,AgBem1-D1,143
same,SPOT peptide array binding signal intensity,AgBzz1-D1,55
same,SPOT peptide array binding signal intensity,AgBzz1-D2,95
same,SPOT peptide array binding signal intensity,AgCyk3,16
same,SPOT peptide array binding signal intensity,AgFus1,148
same,SPOT peptide array binding signal intensity,AgHof1,112
same,SPOT peptide array binding signal intensity,AgHse1,216
same,SPOT peptide array binding signal intensity,AgLsb1,158
same,SPOT peptide array binding signal intensity,AgLsb4,2490
same,SPOT peptide array binding signal intensity,AgMyo5,≤ 0
same,SPOT peptide array binding signal intensity,AgNbp2,410
same,SPOT peptide array binding signal intensity,AgRvs167,487
same,SPOT peptide array binding signal intensity,AgSho1,636
same,SPOT peptide array binding signal intensity,AgSla1-D1-D2,179
same,SPOT peptide array binding signal intensity,AgSla1-D3,16.5
same,SPOT peptide array binding signal intensity,CaAbp1-D1,1170
same,SPOT peptide array binding signal intensity,CaAbp1-D2,788
same,SPOT peptide array binding signal intensity,CaBbc1,1100
same,SPOT peptide array binding signal intensity,CaBem1-D1,184
same,SPOT peptide array binding signal intensity,CaBzz1-D1,308
same,SPOT peptide array binding signal intensity,CaBzz1-D2,102
same,SPOT peptide array binding signal intensity,CaCyk3,290
same,SPOT peptide array binding signal intensity,CaFus1,280
same,SPOT peptide array binding signal intensity,CaHof1,5.25
same,SPOT peptide array binding signal intensity,CaHse1,89
same,SPOT peptide array binding signal intensity,CaLsb1,6.75
same,SPOT peptide array binding signal intensity,CaLsb4,2570
same,SPOT peptide array binding signal intensity,CaMyo5,22.5
same,SPOT peptide array binding signal intensity,CaNbp2,1660
same,SPOT peptide array binding signal intensity,CaRvs167,923
same,SPOT peptide array binding signal intensity,CaRvs167-3,25.5
same,SPOT peptide array binding signal intensity,CaSho1,794
same,SPOT peptide array binding signal intensity,CaSla1-D1-D2,1100
same,SPOT peptide array binding signal intensity,CaSla1-D3,138
same,SPOT peptide array binding signal intensity,ScAbp1,135
same,SPOT peptide array binding signal intensity,ScBbc1,126
same,SPOT peptide array binding signal intensity,ScBem1-D1,7
same,SPOT peptide array binding signal intensity,ScBzz1-D1,29
same,SPOT peptide array binding signal intensity,ScBzz1-D2,33
same,SPOT peptide array binding signal intensity,ScCyk3,22.5
same,SPOT peptide array binding signal intensity,ScFus1,61
same,SPOT peptide array binding signal intensity,ScHof1,53.2
same,SPOT peptide array binding signal intensity,ScHse1,241
same,SPOT peptide array binding signal intensity,ScLsb1,434
same,SPOT peptide array binding signal intensity,ScLsb2,176
same,SPOT peptide array binding signal intensity,ScLsb3,3700
same,SPOT peptide array binding signal intensity,ScLsb4,1540
same,SPOT peptide array binding signal intensity,ScMyo3,7
same,SPOT peptide array binding signal intensity,ScMyo5,≤ 0
same,SPOT peptide array binding signal intensity,ScNbp2,523
same,SPOT peptide array binding signal intensity,ScPex13,438
same,SPOT peptide array binding signal intensity,ScRvs167,2820
same,SPOT peptide array binding signal intensity,ScSho1,1560
same,SPOT peptide array binding signal intensity,ScSla1-D1-D2,1290
same,SPOT peptide array binding signal intensity,ScSla1-D3,100
same,SPOT peptide array binding signal intensity,SpAbp1-D1,1340
same,SPOT peptide array binding signal intensity,SpBbc1,43.8
same,SPOT peptide array binding signal intensity,SpBzz1-D1,450
same,SPOT peptide array binding signal intensity,SpBzz1-D2,9
same,SPOT peptide array binding signal intensity,SpCyk3,221
same,SPOT peptide array binding signal intensity,SpHof1,1210
same,SPOT peptide array binding signal intensity,SpHof1-2,1530
same,SPOT peptide array binding signal intensity,SpHof1-3,3040
same,SPOT peptide array binding signal intensity,SpHse1,104
same,SPOT peptide array binding signal intensity,SpLsb1,178
same,SPOT peptide array binding signal intensity,SpLsb4,5420
same,SPOT peptide array binding signal intensity,SpMyo1,52.8
same,SPOT peptide array binding signal intensity,SpNbp2,144
same,SPOT peptide array binding signal intensity,SpPex13,123
same,SPOT peptide array binding signal intensity,SpRvs167,1670
same,SPOT peptide array binding signal intensity,SpSla1-D1-D2,393
same,SPOT peptide array binding signal intensity,SpSla1-D3,23
